PubChem BioAssay AID1578 (Sanford-Burnham Center for Chemical Genomics, 2009)
The whole screen tested about 290,000 compounds, of which about 3,000 (1%) were called active. No stated cut-off is given here; in the data, active means inhibition mostly above about 36% (no sharp cut-off); inactive means mostly below about 34%. For the sample, actives were picked, then their nearest neighbours and some compounds at random.

Assay: inhibition of NOD1-driven NF-kB reporter – cell-based, luminescence, uHTS, primary screen (AID 1578);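 further: HEK-293T reporter cells stimulated with the NOD1 agonist gamma-tri-DAP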
Details: NOD1-driven NF-kB luciferase reporter cells, at 4 µM, stronger effect = higher value

Compound	inhibition
COC(=O)c1cc(-c2ccc(F)cc2)n(-c2ccccc2)n1	-3.9% (inactive)
Cn1ccs/c1=N\C(=O)Nc1cccc(C(F)(F)F)c1	-21.9% (inactive)
N=c1c2c(n(Cc3ccc(F)cc3)c3c1CCC3)CCCC2	22.1% (inactive)
O=C(N/N=C(/c1ccccc1)c1ccncc1)c1ccc2c(c1)OCO2	-26.7% (inactive)
CC(=O)N1CC(C)Sc2ccc(S(=O)(=O)N3CCCCC3)cc21 (stereo not drawn)	6.9% (inactive)
O=C(Nc1nc2c(F)cc(F)cc2s1)c1ccccn1	70.9% (active)
Cc1cc(C)c(C#N)c(SCC(=O)c2cccs2)n1	-63.4% (inactive)
CCCN(CC(=O)Nc1ccc(C(N)=O)cc1)CC(=O)Nc1ccc(F)c(F)c1F	38.1% (active)
O=C(CCCN1C(=O)/C(=C/c2cccs2)SC1=S)Nc1ccccc1O	-2% (inactive)
Cc1ccc(NS(=O)(=O)c2cn(C)c(=O)n(C)c2=O)cc1C	-34.3% (inactive)
Cc1ccccc1OCC(=O)N/N=C/c1c(C)nn(-c2ccccc2)c1Cl	-26.9% (inactive)
Cc1ccc(C(=O)NCCCN2CCOCC2)c(C)c1	-33.2% (inactive)
O=[N+]([O-])c1ccc(S(=O)(=O)N/N=C/c2ccco2)cc1	-34.8% (inactive)
COc1ccccc1CCNC(=O)c1ccoc1C	-33.7% (inactive)
c1ccc2c(c1)OCC(c1nn3c(Cn4nnc5ccccc54)nnc3s1)O2 (stereo not drawn)	-10.7% (inactive)
C#CCn1cc(/C=N/NC(=O)c2cc3ccccc3o2)c2ccccc21	-7.9% (inactive)
COc1ccc(CSc2nc(CSC)cc(N3CCOCC3)n2)cc1	7.8% (inactive)
N#CCCN(C(=O)Nc1ccc(Cl)cc1)c1ccccc1	-13% (inactive)
CCC(=O)c1cccc2c1N=CC1=C(CC(C)(C)CC1=O)N2	-20.6% (inactive)
CCOC(=O)N1CCC(N(CCN(C)C)C(=S)Nc2cccc(Cl)c2)CC1	0.8% (inactive)
O=C(NC1CCCCC1)C1CCN(c2ncccn2)CC1	-38.7% (inactive)
CC(C)(C)OC(=O)N1CCC(CC2CC(c3cccc(Br)c3)=NO2)(C(=O)NCC2CCCCC2)CC1 (stereo not drawn)	-0.4% (inactive)
O=C(Nc1cc(Sc2ccccn2)cc([N+](=O)[O-])c1)c1ccc([N+](=O)[O-])cc1	45.6% (inactive)
CCOC(=O)C(=CNc1cc(C(F)(F)F)ccc1N1CCOCC1)C(=O)OCC	4% (inactive)
COc1ccccc1C(=O)NC1CC2CCC(C1)N2Cc1ccccc1 (stereo not drawn)	-9.7% (inactive)

Compound	inhibition
O=C(CSc1nnnn1-c1ccccc1)Nc1ccccc1	-15.6% (inactive)
COc1ccc(OC)c(-n2c(-c3cccc(C)c3)n[nH]c2=S)c1	-42.7% (inactive)
Cc1cc(/C=C2\SC(=Nc3ccc(F)cc3)NC2=O)c(C)n1-c1ccc(S(N)(=O)=O)cc1	-10.7% (inactive)
O=C1N/C(=N/O)S/C1=C/c1cccc([N+](=O)[O-])c1	-24.9% (inactive)
COc1ccc(CCNC(=O)CCC(=O)N2CCOc3ccc(C)cc32)cc1OC	10.2% (inactive)
COc1ccc(N=C2NN=C(c3ccc4c(c3)OCCO4)CS2)cc1	-44.7% (inactive)
CCOC(=O)c1cccc(NC(=O)Nc2ccc(OCC)cc2)c1	-13.8% (inactive)
Cc1nn(-c2nc3ccccc3[nH]2)c(N)c1-c1ccccc1	-44.1% (inactive)
O=C(C[N+]1(CC#Cc2ccccc2)CCOCC1)c1ccccc1	-26.9% (inactive)
O=C(O)CCCC(=O)Nc1ccc(Oc2ncnc3cc(Cl)ccc23)nc1	-10.7% (inactive)
CCOC(=O)c1c(CN2CCOCC2)n(-c2ccccc2)c2cc(Br)c(O)cc12	67% (active)
CCC(C)(C)NC(=O)C(c1ccc(OC)cc1)N(Cc1ccc(OC)cc1)C(=O)CCC(=O)Nc1cc(C)on1 (stereo not drawn)	-11.8% (inactive)
O=C(Cc1cccs1)NNC(=S)NCc1ccco1	-26.1% (inactive)
COc1ccc(Cn2c3nc4ccccc4nc3c3c(=O)n(Cc4ccco4)cnc32)cc1	32.5% (inactive)
COc1ccc2nc(NC3=NC(c4ccccc4)CC(=O)N3)nc(C)c2c1 (stereo not drawn)	-18.7% (inactive)
Cc1ccccc1CN1CCc2cc([N+](=O)[O-])ccc21	58.2% (active)
N#Cc1cccc(-n2c(-c3ccccc3)nnc2-c2ccccc2)c1C#N	11.5% (inactive)
CCN(CC)c1ccc(N=Cc2ccc([N+](=O)[O-])o2)cc1	-31.4% (inactive)
Cc1oc(-c2ccccc2)cc1C(=O)NC(Cc1c[nH]c2ccccc12)C(=O)O (stereo not drawn)	-35.2% (inactive)
Cc1ccc(NC(=O)CN2CCN(C(=O)C3CCCO3)CC2)c(C)c1 (stereo not drawn)	-8.7% (inactive)
Cc1ccccc1C(CC(=O)c1cccs1)C(C#N)C#N (stereo not drawn)	85.2% (active)
O=C(CCc1nc(-c2ccc(Cl)cc2)no1)NC1CCCCC1	-5.8% (inactive)
COc1c(Cl)cc(Cl)cc1C(=O)Nc1ccc(NC(C)=O)cc1	-17.9% (inactive)
Cc1ccc(N2CN=c3s/c(=C\c4cccnc4)c(=O)n3C2)cc1	84.1% (active)
C/C(=N\NC(=O)C1(C)CC1(Br)Br)c1ccc(NC(=O)c2ccc(C)o2)cc1 (stereo not drawn)	13.4% (inactive)

Compound	inhibition
COc1ccc(C(=O)/C=C/c2cc(OC)c(O)c(OC)c2)c(F)c1	93.6% (active)
CC[C@@]12C(=O)N(c3cccc(Br)c3)C(=O)N1[C@H](c1ccc(Cl)cc1)[C@@H]1C(=O)N(C3CCCCC3)C(=O)[C@@H]12	10.3% (inactive)
Cc1cc(C)n2nc(SCc3cccc(S(=O)(=O)N(C)C)c3)nc2n1	7.2% (inactive)
CC(C)C(=O)NC(NC1CCS(=O)(=O)C1)C(Cl)(Cl)Cl (stereo not drawn)	-26.8% (inactive)
COc1ccc2nc(NC(=O)C3CCCN(S(=O)(=O)c4cccc5nonc45)C3)sc2c1 (stereo not drawn)	-1.6% (inactive)
CC(C)(C)c1ccc(-c2cc(-c3ccccc3O)[nH]n2)cc1	25.5% (inactive)
Cc1cc(-c2ccc(/C=N/n3cnnc3)o2)ccc1Cl	67.4% (active)
COC(=O)c1cc(CSc2ncnc3sccc23)oc1C	-1.8% (inactive)
COc1ccc(O)c(-c2[nH]ncc2C(=O)c2cccc(C)c2)c1	-6.8% (inactive)
CCc1nc(C(N)=O)c2[nH]c(=O)n(-c3ccccc3F)c2n1	-17% (inactive)
COc1ccc(C(C)=O)cc1CSc1ncccn1	-32.9% (inactive)
COc1cccc(N=Nc2ccc3ccccc3c2O)c1	-81.3% (inactive)
CCOC(=O)c1ccc(N2C(=O)C=CC2=O)cc1	80.8% (active)
COc1cc(C(=O)NC(=S)N(C)Cc2ccccc2)cc(OC)c1OC	-14.8% (inactive)
Cc1cccc(N(Cc2ccccc2)C(=O)c2ccc(S(C)(=O)=O)cc2)c1	5.8% (inactive)
CC1CC(C)CN(S(=O)(=O)N2CCCC(C(=O)NCCCN3CCOCC3)C2)C1 (stereo not drawn)	16.8% (inactive)
Nc1cccc(Nc2ncnc3ccccc23)c1	3% (inactive)
O=C(CCC(=O)N(c1cccc(F)c1)C(C(=O)NC1CCCC1)c1ccncc1)Nc1cccnc1 (stereo not drawn)	-42.2% (inactive)
O=C(O)c1cccc(NC(=O)c2cccc(S(=O)(=O)N3CCc4ccccc43)c2)c1	29.9% (inactive)
COc1cc(S(=O)(=O)NCc2ccccc2)ccc1Br	-7.9% (inactive)
CCOc1ccc(OCc2cccc(C(=O)O)c2)cc1	97.5% (active)
O=C(NC1CCCCCCC1)c1cc(COc2ccc3ncccc3c2)on1	44.4% (active)
COc1ccc(NC2CCCN(C(=O)CN3C(=O)c4ccccc4C3=O)C2)cc1OC (stereo not drawn)	-24.8% (inactive)
COc1cccc(C2CC(c3ccc(Cl)cc3)Nc3nc(N)nn32)c1 (stereo not drawn)	13.7% (inactive)
CN1CCN(/N=C/c2ccc(N(C)c3ccccc3)cc2)CC1	-6.9% (inactive)

Compound	inhibition
CC1CN(S(=O)(=O)c2ccccc2)CC(C)O1 (stereo not drawn)	-8.4% (inactive)
Cc1oc(-c2ccc(Cl)cc2)nc1CN1CCC(C(=O)NCCCN2CCCC2=O)CC1	17.3% (inactive)
Nc1c(N2CCCC2)c2ccccc2oc1=O	-10.9% (inactive)
COc1ccc(/C=C/C(=O)c2ccc(NC3=NCCCS3)cc2)cc1OC	44.3% (active)
COc1ccc(/C=N/NC(=O)CCn2nnc3ccccc32)cc1	-3.7% (inactive)
C/C(=N/NC(=O)c1nnn(-c2nonc2N)c1-c1ccccc1)c1ccncc1	-26.6% (inactive)
O=C(Nc1ccccc1)c1nnsc1S(=O)(=O)c1ccc(Cl)cc1	67.9% (inactive)
CC(=O)Nc1ccc(NC(=O)[C@@H](NC(=O)N2C[C@H]3C[C@@H](C2)c2cccc(=O)n2C3)C(C)C)cc1	-3.2% (inactive)
C=CCc1cc(Cl)ccc1OCCNCCOC	43.2% (active)
Cc1nn(-c2ccccc2)c(=O)c2ccccc12	-47.4% (inactive)
Oc1ccccc1C1Nc2cccc3cccc(c23)N1	7.9% (inactive)
COc1ccc(CCNC(=O)c2ccccc2NC(=O)C2=C(C)OCCS2)c(OC)c1	51.1% (active)
Cc1nc2ccccc2nc1CSc1nnc(N)s1	-18% (inactive)
CCOC(=O)Cc1csc(NC(=O)CSc2nc(-c3ccccc3)c(C#N)c(=O)[nH]2)n1	-50.8% (inactive)
COc1cccc2cc(C(=O)NC(C)C3CCCO3)c(=O)oc12 (stereo not drawn)	-27.3% (inactive)
CCOC(=O)c1[nH]n(-c2ccc(Cl)cc2)c(=O)c1C	-33.9% (inactive)
Cc1nnc(NC(=O)Nc2cccc(Cl)c2)s1	-14.6% (inactive)
COC(=O)C1=C(C(=O)OC)[C@@H]2N(C)c3ccccc3[C@@]23C[C@@H](CO)N(C(=O)NCCBr)C3=N1	-2.6% (inactive)
Brc1ccc(C=Nc2ccc3c(c2)OCCOCCOCCO3)s1	-40.4% (inactive)
CCn1c(=O)c2cc(C(=O)NCc3cccs3)sc2c2ccccc21	-17.9% (inactive)
COc1cc(/C=C2/SC(=S)NC2=O)ccc1OS(=O)(=O)c1ccc(C)cc1	93.4% (active)
COc1ccc(CC(=O)Nc2ccccc2NC(=O)Cc2ccc(OC)cc2)cc1	-7.4% (inactive)
CCCCN=C1NN=C(c2ccc3c(c2)OCCO3)CS1	14.8% (inactive)
